From PubChem BioAssay
The list is not random: actives were taken first. Their share in the collection is about 11%.
L3MBTL1 block: blocks human L3MBTL1; AlphaScreen L3MBTL1–H3K9me1 peptide binding; 230,000 tested, 0.66% active; Potency, µM (highest dose often 57.1 µM), for the others: top-dose activity, negative = inhibition, actives largely listed as inhibitors; AID 485360; further: on the % scale 0 is the no-effect control and ±100 the full control effect; nearly all actives have a fitted effect of over 60% in size
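AlphaScreen proximity signal between nickel-chelate acceptor and streptavidin donor beads (final 10 ug/mL) reports binding of 50 nM L3MBTL1 to 75 nM biotin-H3 K9me1 peptide; complex incubated with compounds 30 min at room temperature; cefsulodin titration as control.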
BAZ2B inh: BAZ2B (human) inhibition; Potency, µM (doses to about 114 µM), without a hit: at the highest dose activity change, negative = inhibition, actives largely listed as inhibitors; AID 504333; 360,000 tested, 4.4% active; Q9UIF8; AlphaScreen BAZ2B-H3K14Ac peptide displacement; further: on the % scale 0 is the no-effect control and ±100 the full control effect; nearly all actives have a fitted effect of over 60% in size
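AlphaScreen luminescence quantifies BAZ2B engagement of H3K14Ac peptide; the protein and biotinylated peptide are both at 50 nM final, buffer PBS pH 7.4 with 0.01% Tween-20, all steps at room temperature.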
G9a inh: G9a (human) methyltransferase inhibition. Potency, µM (top dose mostly 102 µM), for the others: at the highest dose activity, negative = inhibition, hits mostly inhibitors. G9a H3K9 monomethylation, AlphaScreen, 2 h. 350,000 tested, 8.8% active; further: on the % scale 0 is the no-effect control and ±100 the full control effect; nearly all actives have a fitted effect of over 75% in size
Target sequence (Q96KQ7 913-1193 limits assumed): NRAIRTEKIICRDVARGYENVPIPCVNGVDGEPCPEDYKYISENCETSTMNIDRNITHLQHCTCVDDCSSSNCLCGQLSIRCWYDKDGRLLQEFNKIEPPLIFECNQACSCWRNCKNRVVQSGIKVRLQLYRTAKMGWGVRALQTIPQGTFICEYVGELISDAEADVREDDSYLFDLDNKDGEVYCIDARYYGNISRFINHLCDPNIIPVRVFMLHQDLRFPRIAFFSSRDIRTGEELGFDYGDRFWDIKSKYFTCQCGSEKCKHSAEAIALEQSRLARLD
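Using a bead-based AlphaScreen, monomethylated H3K9 product from 2 h room-temperature reactions (G9a 20 nM, peptide 500 nM, SAM 20 uM) was detected with 0.5 ug/mL rabbit anti-H3K9me1 antibody.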
JMJD2A Tudor inh: JMJD2A Tudor domain (human) inhibition. O75164. Potency, µM (top dose mostly 114 µM), for inactives: at the top dose activity change, negative = inhibition, usual class: inhibitors. 390,000 tested, 4.4% active. AID 504339. AlphaScreen JMJD2A-Tudor / H3K4me3 peptide binding; further: on the % scale 0 is the no-effect control and ±100 the full control effect; nearly all actives have a fitted effect of over 50% in size
HP1b chromo inh: inhibitors of HP1-beta chromodomain binding to methylated histone tails. AlphaScreen HP1-beta / biotin-H3K9me3 peptide binding. Potency, µM (titrated, usually from 114 µM), inactives show top-dose activity change, negative = inhibition, most hits filed as inhibitors. 390,000 tested, 0.56% active. AID 540317; further: nearly all actives have a fitted effect of over 70% in size
Target sequence (P83916 whole entry, looked up): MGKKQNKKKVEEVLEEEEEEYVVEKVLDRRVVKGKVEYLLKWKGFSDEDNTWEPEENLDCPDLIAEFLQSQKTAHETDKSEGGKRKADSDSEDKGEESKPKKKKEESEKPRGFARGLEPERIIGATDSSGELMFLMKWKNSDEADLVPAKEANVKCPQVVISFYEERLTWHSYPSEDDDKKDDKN
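Compound inhibition of the preformed complex between 50 nM HP1-beta and 50 nM biotinylated H3K9me3 peptide was read by AlphaScreen. Buffer was PBS pH 7.4 with 0.01% Tween-20. Incubations ran 30 min at room temperature, with 10 ug/mL donor/acceptor beads.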
* = called active by the depositor; ? = inconclusive; nt = no result given; ! = a repeat was not active; [ ] = dose if it differs, or a comment. The call rests on the fitted dose curve; in most records, active means well fitted inhibition curve with a large enough effect; inconclusive means small, poorly fitted or top-dose-only effect; inactive means no such curve, though single readings can be large or run the other way. Potency means the concentration at half of the fitted maximal effect.

SMILES	L3MBTL1 block	BAZ2B inh	G9a inh	JMJD2A Tudor inh	HP1b chromo inh
CCc1ccc(C(=O)c2cnc3ccc(OC)cc3c2N2CCN(CC)CC2)cc1	-16.6%	50.1µM*	39.8µM*	-29.6%	18.9%
CCOc1ccc(Br)cc1/C(C)=N\NC1=NCCN1	nt	-7.8%	56.2µM*	-16.6%	18.9%
COc1ccc2nc3cc(Cl)ccc3c(Nc3cc(CN4CCCC4)c(O)c(CN4CCCC4)c3)c2n1	nt	39.8µM*	?	nt	nt
C[N+]1(C2CCC3CCC2C3O)CCCC1 (stereo not given)	3.1%	50.1µM*	11.2µM*	4.1%	27.2%
NC(C(=O)N[C@@H]1C(=O)N2C(C(=O)O)=C(Cl)CS[C@H]12)c1ccccc1 (stereo not given in full)	nt	nt	2.38µM*!	nt	nt
CCC(C)(C)n1nnnc1C(c1ccccn1)N1CCN(c2cccc(OC)c2)CC1 (stereo not given)	-7.4%	-3.6%	20µM*	-32.8%	16.9%
CCC(=O)NNC(=S)NC(=O)c1ccc(C)cc1	22.1%	13.7%	10.6%[0.501 µM]	?	24.5%
COc1ccc(F)cc1S(=O)(=O)Nc1cccc(-c2ccc(N3CCCCCC3)nn2)c1	nt	-14.4%	-28.7%[59 µM]	-19.2%	10.0%[57 µM]
CCn1c(-c2cccc(S(=O)(=O)N3CCCC3)c2)n[nH]c1=S	nt	-24.1%	8.91µM*	6.31µM*	18.2%
COc1ccc(-c2nc3cnc(N4CCN(C)CC4)nc3n(-c3ccc(OC)cc3)c2=O)cc1	nt	nt	3.1%[0.501 µM]	nt	nt
CN(C)CCCN(C(=O)c1ccc(S(=O)(=O)N2CCc3ccccc32)cc1)c1nc2ccc(F)cc2s1	nt	?	44.7µM*	?	?
Cc1cccc(N2CCN(c3cc(C)nc4c(-c5ccc(Cl)cc5)c(C)nn34)CC2C)c1 (stereo not given)	nt	7.7%	-6.1%[59 µM]	10.6%	19.0%
Cc1ccc(CNc2ccc(-c3nc(C(C)C)no3)cc2[N+](=O)[O-])cc1	nt	-1.3%	-8.4%[59 µM]	-16.2%	8.6%
CCN(C(=O)Cn1nnc2sc3c(c2c1=O)CCC(C(C)(C)C)C3)c1cccc(C)c1 (stereo not given)	nt	-13.6%	4.7%[59 µM]	-17.9%	34.2%
COc1cc(OC)cc(-c2nnc(NC(=O)c3ccc4c(c3)OCCO4)o2)c1	nt	1.7%	84.2%[59 µM]	-12.4%	42.4%
CCCCNC(=S)Nc1ccc([N+](=O)[O-])cc1	-9.3%	-32.2%	-16.0%	-24.7%	6.0%
Cc1ccc(C2C(C(=O)c3cc4ccccc4o3)=C(O)C(=O)N2CCN2CCOCC2)o1 (stereo not given)	-2.4%	?	?	89.1µM*	10.0%
COc1cc(NC(=O)Cn2c(=O)ccc3cc(S(=O)(=O)N4CCCC4)ccc32)cc(OC)c1	nt	-13.9%	5.7%[59 µM]	-14.8%	22.7%[57 µM]
O=C(Nc1ccc(Cl)c(NC(=O)c2cccs2)c1)c1ccco1	-5.1%	-21.5%	56.2µM*	-4.4%	30.6%
OCC[C@@H]1C[C@H](O)[C@@H](O)[C@@]2(CCc3ccccc3O2)O1	-5.7%	-23.9%	79.4µM*	-16.4%	55.8%
Cc1cccc(CN2CCC(Oc3ccc(C(=O)N4CCCC4)cc3)CC2)n1	nt	1.7%	nt	-11.7%	23.6%
O=C(CNC(=O)c1ccc2n[nH]nc2c1)OC(C(=O)Nc1cc(C(F)(F)F)ccc1Cl)c1ccccc1 (stereo not given)	nt	nt	nt	-26.0%	nt
COC(=O)c1ccc(C(=O)OC)nc1	1.3%	1.2%	3.2%[59 µM]	-2.9%	24.3%
O=C(Cn1cc(S(=O)(=O)Cc2ccc(F)cc2)c2ccccc21)NCCc1ccccc1	nt	-36.4%	-7.8%[59 µM]	?	-19.1%
Oc1c(C(c2ccccc2F)N2CCC3(CC2)OCCO3)sc2nc(-c3ccco3)nn12 (stereo not given)	nt	0.3%	-3.3%[59 µM]	-4.5%	35.9%
CC(=O)N1N=C2/C(=C/c3ccccc3)CCCC2C1c1ccccc1 (stereo not given)	0.4%	-21.8%	nt	?	-8.3%
COc1ccc(NC(=O)N2CCC3(CC2)CCN(C(=O)c2ccco2)CC3)cc1	nt	nt	-0.5%[12.7 µM]	nt	nt
CCN(C(=O)Cn1c(SCc2ccccc2F)nc2cccnc21)c1ccccc1	nt	-6.0%	-54.8%[59 µM]	-20.8%	24.5%
COc1ccc(S(=O)(=O)NNC(=O)Cc2csc(C)n2)cc1[N+](=O)[O-]	?	79.4µM*	?	?	4.0%
